The text below walks through data of PubChem BioAssay.

Test [1] is described as follows: inhibitors of TNFa-induced NFkB p65 translocation, primary screen, imaging, HUVEC, MLSMR starter and 10KST1 sets (AID 438;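 active = inhibition above 20% together with a positive visual image hit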;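 note: compound added about 3h40 before a 20 min TNFalpha stimulation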;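 for inhibition: signal is the nuclear over cytoplasmic p65 intensity ratio per well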). The note with it: HUVEC TNFa-induced p65 nuclear translocation; cell count: measured here: nuclei count (cytotoxicity indicator), at 2.08 µM; inhibition: at 2 µM, stronger effect = higher value, 0% TNFa-plus-vehicle, 100% no-TNFa wells.
Test [2] in a line: inhibitors of mutant huntingtin aggregation, primary screen, imaging, exon1htt(103Q)mCFP cells, high-content imaging (AID 483;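 active = visual image review flags a hit and inhibition of aggregation exceeds 20%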;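 note: compound exposure lasted 3 days before fixation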;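 for nuclei count: percent of the per-plate median nuclei count of sample wells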). The note with it: exon1htt(103Q)mCFP cell line, aggregate imaging, at 2 µM; inhibition of aggregation: stronger effect = higher value; nuclei count: measured here: cell count, toxicity.
A short description of test [3]: inhibitors of E-selectin induction by TNFa, primary screen, imaging, HUVEC, immunofluorescence, MLSMR starter and 10KST1 sets (AID 487;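 active = visually confirmed hit in the image check and inhibition above 20%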;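 for inhibition: signal is fraction of cell area covered by stained E-selectin grains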;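 for nuclei count: 100% = median nuclei count of all wells on the same plate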). The note with it: HUVEC TNFalpha-induced E-selectin immunofluorescence imaging, at 2 µM; inhibition: stronger effect = higher value; nuclei count: measured here: cell number, toxicity.
Test [4] in a line: DUSP6 inhibitors restoring Erk phosphorylation by chemical complementation, primary imaging in DUSP6-transfected HeLa (AID 609;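 active = compounds giving at least 50% inhibition in the cell-based MKP-3 phosphatase rescue imaging test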;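 for inhibition: phospho-Erk level distribution per well compared with pooled transfected vehicle control wells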). As to conditions: HeLa MKP-3 transfected, phospho-Erk imaging KS statistic, at 10 µM, cells stimulated with TPA for 15 min.
Test [5] concerns the target Dual specificity protein phosphatase 6 (Homo sapiens) (UniProt Q16828). The test is described as above. As to conditions: HeLa MKP-3 transfected, phospho-Erk imaging KS statistic; at 10 µM; stronger effect = higher value; cells stimulated with TPA for 15 min.
The target of test [6] is Voltage-gated potassium channel subunit beta-2 (Rattus norvegicus) (UniProt P62483). The test is described as follows: KvBeta enzyme negative modulators, primary screen, biochemical, NADPH fluorescence (AID 622;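 active = fluorescence slope higher than the sample average by over 3 SD, cut at about -0.22 in these data, passing the limit was not always enough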;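 note: slope of raw intensity against log time taken from 70 to 1610 s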). As to conditions: recombinant KvBeta, 4-cyanobenzaldehyde reduction, at 10 µM, stronger effect = higher value.
The target is the same in test [7]. Briefly: KvBeta positive modulators, primary screen, biochemical, NADPH fluorescence (AID 623;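 active = NADPH fluorescence slope more negative than the mean of all samples by about 3 SD, 99.7% confidence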;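 note: fluorescence intensity change per second fitted from 20 to 320 s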). The note with it: Recombinant KvBeta, NADPH fluorescence decrease slope, 10 min; at 10 µM; stronger effect = lower value.
Test [8] has as its target Alpha-2C adrenergic receptor (Homo sapiens) (UniProt P18825). The test is described as follows: modulators of alpha2C/GIRK thallium flux, primary screen, cell-based, HEK293 alpha2C/GIRK1/2 (AID 624;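 active = fluorescence slope after compound addition differing from the mean of all screened samples at 99.7% confidence, in either direction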;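 note: slope of fluorescence ratio to pre-addition baseline per second over 15 to 24 s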). As to conditions: thallium flux BTC fluorescence, at 10 µM, actives lie on both sides.
Test [9] in a line: inhibitors of Chlamydomonas gravitaxis, primary screen, whole organism, Chlamydomonas reinhardtii, WT vs cilia-less mutant, absorbance, 96-well (AID 463189).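 Note: 0% = wild type cc124 cells in DMSO and 100% = ciliumless bld1 mutant cells.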 As to conditions: OD600 absorbance, 2 days, at 10 µM, stronger effect = higher value.
The nature of test [10]: inhibitors of Sendai virus-induced IRF3 signaling, primary screen, TLR/RLR signaling modifier project, cell-based, Sendai virus stimulus, luciferase, 10K MLSCN set (AID 602276;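 active = inhibition at or above 50% at 10 µM; inactive = inhibition below 50%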;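 note: firefly luciferase from ISG56 promoter only with Renilla not read in this screen; 0% = Sendai virus plus DMSO and 100% = medium plus DMSO without virus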). The note with it: HEK293 RL24 IRF3 luciferase reporter, at 10 µM, stronger effect = higher value. Background: A reporter such as luciferase makes a cellular process visible.
Test [11] in a line: inhibitors of poly I:C-induced TLR3 signaling, primary screen, cell-based, poly I:C stimulus, luciferase, 10K MLSCN set (AID 602277;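 active = inhibition of the reporter signal at or above 50%; inactive = inhibition below 50%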). The note with it: HEK293-TLR3 RL24 IRF3 luciferase reporter, at 10 µM, stronger effect = higher value.
For test [12], the target named is Solute carrier family 12 member 5 (Homo sapiens) (UniProt Q9H2X9). Briefly: KCC2 modulators in sodium-free buffer, confirmation, cell-based, HEK293 KCC2, thallium flux, secondary assay (AID 1713;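 active = thallium flux slope above the same plate's solvent-only control mean plus 3 SD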). As to conditions: FluoZin2 fluorescence, at 10 µM, stronger effect = higher value.
The target is the same in test [13]. The test is described as follows: KCC2 modulators without ouabain present, confirmation, cell-based, HEK293 KCC2, thallium flux, FluoZin2, secondary assay 2 (AID 1715;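 active = thallium flux slope more than 3 SD above or below the plate's solvent-only control mean, mostly below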;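 note: raw slope with 0.1% DMSO as baseline and bumetanide as block control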). As to conditions: HEK293-KCC2, thallium flux FluoZin2 fluorescence; at 10 µM; actives lie on both sides; F/F0 rise rate, 10–20 s post-thallium.
Test [14] in a line: thallium flux modulation in parental HEK cells, confirmation, counter-screen for KCC2 modulator project, cell-based, counterscreen 1 (AID 1716;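 active = thallium flux rate significantly above the same plate's solvent-only control wells, beyond their mean plus 3 SD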). The note with it: HEK293 parental cells, thallium flux FluoZin2, ouabain; at 10 µM; baseline-ratio fluorescence slope, 10–20 s after thallium. (In general: A counterscreen serves to expose hits that act by an unwanted route or on another target.)

Test [15] can be described thus: native HEK Tl+ uptake effects, second counter-screen – HEK cells, counterscreen 2, counter-screen for KCC2 modulator project, confirmation (AID 1718;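 active = thallium flux slope above the same plate's solvent-control mean plus 3 SD in both duplicate wells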;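 note: run without ouabain in cells lacking the KCC2 cotransporter; slope of fluorescence scaled to its starting value between 10 and 20 s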). The note with it: HEK293 parental, thallium flux FluoZin-2 fluorescence slope; at 10 µM.
The mark [16] stands for this setting: measured here: cell density z-score.
The mark [17] stands for this setting: measured here: nuclear c-Myc green intensity z-score.
The mark [18] stands for this setting: measured here: nuclear pErk red intensity z-score, stronger effect = higher value.

Molecules are shown by their SMILES. Several values for one entry are separate records, joined by “and”; a condition that tells them apart may be missing. Equal values may be shown once. Some of the results follow. Inconclusive results are not listed. Activity calls are given as the source filed them.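 Rule for the calls, unless noted: active = inhibition at or above 50% relative to wild type and mutant plate controls; inactive = inhibition below 50%.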

Chain of Alpha-2C adrenergic receptor (Homo sapiens) (P18825 whole entry, looked up): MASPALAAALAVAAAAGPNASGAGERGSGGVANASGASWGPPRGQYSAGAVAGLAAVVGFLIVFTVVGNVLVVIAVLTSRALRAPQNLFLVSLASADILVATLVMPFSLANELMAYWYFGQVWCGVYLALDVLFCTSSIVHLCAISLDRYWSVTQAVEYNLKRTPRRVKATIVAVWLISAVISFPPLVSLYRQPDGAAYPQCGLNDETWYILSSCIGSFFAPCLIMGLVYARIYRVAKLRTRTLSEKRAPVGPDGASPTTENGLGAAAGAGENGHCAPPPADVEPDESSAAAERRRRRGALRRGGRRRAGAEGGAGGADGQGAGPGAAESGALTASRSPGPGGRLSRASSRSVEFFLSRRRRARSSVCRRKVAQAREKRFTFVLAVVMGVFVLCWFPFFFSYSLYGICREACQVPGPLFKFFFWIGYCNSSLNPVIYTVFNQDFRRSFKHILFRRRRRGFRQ
Chain of Voltage-gated potassium channel subunit beta-2 (Rattus norvegicus) (P62483 whole entry, looked up): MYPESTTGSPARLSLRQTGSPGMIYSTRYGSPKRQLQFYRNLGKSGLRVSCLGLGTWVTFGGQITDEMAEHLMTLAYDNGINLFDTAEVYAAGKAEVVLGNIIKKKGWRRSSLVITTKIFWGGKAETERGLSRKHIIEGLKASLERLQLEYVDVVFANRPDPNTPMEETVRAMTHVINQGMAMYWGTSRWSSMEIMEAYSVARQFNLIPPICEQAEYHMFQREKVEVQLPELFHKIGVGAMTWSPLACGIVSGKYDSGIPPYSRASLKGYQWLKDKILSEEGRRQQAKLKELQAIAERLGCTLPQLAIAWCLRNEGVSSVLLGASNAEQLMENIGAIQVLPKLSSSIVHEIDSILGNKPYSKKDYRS
Chain of Dual specificity protein phosphatase 6 (Homo sapiens) (Q16828 whole entry, looked up): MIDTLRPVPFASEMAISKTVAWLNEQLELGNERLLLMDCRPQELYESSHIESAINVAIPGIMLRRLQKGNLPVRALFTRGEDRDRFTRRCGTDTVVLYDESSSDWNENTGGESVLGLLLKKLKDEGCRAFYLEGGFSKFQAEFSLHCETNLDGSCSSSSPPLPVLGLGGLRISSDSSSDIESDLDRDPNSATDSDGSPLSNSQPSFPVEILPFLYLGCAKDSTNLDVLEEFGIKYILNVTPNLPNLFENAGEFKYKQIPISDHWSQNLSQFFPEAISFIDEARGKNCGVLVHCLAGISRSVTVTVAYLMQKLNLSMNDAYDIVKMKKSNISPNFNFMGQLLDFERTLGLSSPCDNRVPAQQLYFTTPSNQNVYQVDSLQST
Chain of Solute carrier family 12 member 5 (Homo sapiens) (Q9H2X9 whole entry, looked up): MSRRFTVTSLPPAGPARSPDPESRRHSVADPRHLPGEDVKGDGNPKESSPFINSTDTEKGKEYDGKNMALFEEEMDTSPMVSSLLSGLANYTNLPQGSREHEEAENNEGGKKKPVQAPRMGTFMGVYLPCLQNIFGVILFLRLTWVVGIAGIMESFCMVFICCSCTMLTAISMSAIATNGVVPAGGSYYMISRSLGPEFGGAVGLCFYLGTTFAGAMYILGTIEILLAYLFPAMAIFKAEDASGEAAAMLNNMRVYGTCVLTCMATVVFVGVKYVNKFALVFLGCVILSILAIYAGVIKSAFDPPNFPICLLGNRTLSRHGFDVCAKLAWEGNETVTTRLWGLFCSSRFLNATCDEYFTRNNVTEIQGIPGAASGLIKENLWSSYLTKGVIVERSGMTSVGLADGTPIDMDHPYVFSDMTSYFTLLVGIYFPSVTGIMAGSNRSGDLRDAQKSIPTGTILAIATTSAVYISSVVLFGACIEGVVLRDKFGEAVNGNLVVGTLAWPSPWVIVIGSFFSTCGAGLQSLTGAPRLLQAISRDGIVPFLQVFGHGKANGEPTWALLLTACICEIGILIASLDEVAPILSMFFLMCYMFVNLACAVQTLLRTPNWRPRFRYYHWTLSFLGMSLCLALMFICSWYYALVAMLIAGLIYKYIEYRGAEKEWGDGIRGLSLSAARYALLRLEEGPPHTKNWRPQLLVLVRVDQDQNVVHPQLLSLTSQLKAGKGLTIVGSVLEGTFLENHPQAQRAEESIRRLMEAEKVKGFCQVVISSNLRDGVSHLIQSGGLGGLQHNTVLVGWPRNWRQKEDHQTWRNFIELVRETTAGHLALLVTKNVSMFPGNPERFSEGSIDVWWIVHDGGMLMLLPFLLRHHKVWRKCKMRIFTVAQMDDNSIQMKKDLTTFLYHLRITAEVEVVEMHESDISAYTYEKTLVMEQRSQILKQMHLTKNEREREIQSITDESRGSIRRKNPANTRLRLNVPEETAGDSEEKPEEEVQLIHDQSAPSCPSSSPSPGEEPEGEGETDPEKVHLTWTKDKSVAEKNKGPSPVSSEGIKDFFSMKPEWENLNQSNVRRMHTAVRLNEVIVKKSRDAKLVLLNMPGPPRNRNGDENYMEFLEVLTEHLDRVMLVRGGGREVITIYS

The inhibition is the relative decrease from the control value, in per cent. For `COCCNC(=O)c1c(N)n(/N=C/c2cccs2)c2nc3ccccc3nc12`, the cell count in test [1] stood at 516. For the same compound, the inhibition is 7.2% (inactive) in test [1]; -36.6% (inactive) in [3]; 1.75% (inactive) in test [5]; 17.7% (inactive) in test [9]; 5.03% (inactive) in [10]; -26.9% (inactive) in test [11]. Moreover, the inhibition of aggregation in [2] is -25.1% (inactive). Also, the nuclei count in test [2] turned out to be 108%; in [3], 107%. The z-score in test [4] (setting [16]) is 0.126; in [4] (setting [17]), 0.305; in test [4] (setting [18]), -0.729. In test [6], the fluorescence slope was -0.287 (inactive). Moreover, in test [7], the NADPH fluorescence slope was -9.2e-05 (inactive). Further, in test [8], the slope was 0.00574 (inactive).
For `CCOC(=O)c1c(NC(=S)NC)sc2c1CCCC2`, the normalised thallium flux (F/F0 slope) in [12] was 0.0181 (active). For the same compound, the normalized thallium flux in test [13] was 0.0972 (active). Moreover, in test [14], the thallium flux rate (normalised fluorescence) is 0.0987 (active). Moreover, the thallium flux slope in test [15] is 0.101 (active).
As for `Cn1c(/C(C#N)=C/Nc2ccccn2)nc2ccccc21`, in test [1], the cell count worked out at 346. Moreover, the inhibition was 4.3% (inactive) in test [1]; -44% (inactive) in [3]; 5.26% (inactive) in [5]; 2.14% (inactive) in [9]; -13.3% (inactive) in [10]; -19.7% (inactive) in [11]. In addition, in [2], the inhibition of aggregation is -16.9% (inactive). For the same compound, the nuclei count in test [2] came out at 88.4%; in test [3], 135%. In addition, the z-score in test [4] (setting [16]) is -0.331; in test [4] (setting [17]), -0.988; in [4] (setting [18]), 1.63. In addition, the fluorescence slope in [6] is -0.224 (inactive). In addition, the NADPH fluorescence slope in test [7] is -0.000107 (inactive). In [8], the slope was 0.00613 (inactive).
On to `CCN(CC)CCNC(=O)c1ccc(NC(C)=O)cc1`, for which the cell count in [1] was 497. The inhibition was -5.5% (inactive) in [1]; 15.6% (inactive) in test [3]; 5.79% (inactive) in test [5]; -7.67% (inactive) and -9.65% (inactive) in test [9]; 12.9% (inactive) in test [10]; 42.8% (inactive) in test [11]. Also, the inhibition of aggregation in [2] is -5.6% (inactive). The values for the nuclei count in [2] and in [3] were 94.5% and 104%, respectively. In addition, the z-score is -0.982 in [4] (setting [16]), 0.436 in test [4] (setting [17]) and 0.661 in [4] (setting [18]). For the same compound, the fluorescence slope in [6] is -0.442 (inactive). In addition, in [7], the NADPH fluorescence slope was -5.7e-05 (inactive). Further, the slope in test [8] was 0.00544 (inactive).
As to `COc1cc(NS(=O)(=O)c2ccc(N)cc2)nc(OC)n1`, in test [1], the cell count stood at 482. Also, the inhibition in test [1] was 1.1% (inactive); in test [3] it was -59.5% (inactive); in test [5], 5.79% (inactive); in [9], 20.1% (inactive); in test [10], 24.9% (inactive); in test [11], 51.9% (active). In addition, the inhibition of aggregation in [2] is -12.6% (inactive). Further, the results for the nuclei count in test [2] and in test [3] were 82% and 96.6%, respectively. For the same compound, the z-score in test [4] (setting [16]) is 0.641; in test [4] (setting [17]) it was 0.795; in test [4] (setting [18]) it was -0.759. The fluorescence slope in test [6] was -0.439 (inactive). Also, in [7], the NADPH fluorescence slope is -7e-05 (inactive). Further, the slope in test [8] is 0.00564 (inactive).
As for `CCCn1c(=O)c2[nH]c(C3CCCC3)nc2n(CCC)c1=O`, in test [1], the cell count turned out to be 503. Moreover, the inhibition in [1] is -3.1% (inactive); in test [3], -83.5% (inactive); in [5], 3.59% (inactive); in test [9], 4.71% (inactive) and -9.34% (inactive); in test [10], 14.1% (inactive); in test [11], 38.5% (inactive). The inhibition of aggregation in test [2] is 26% (inactive). Besides, the values for the nuclei count in [2] and in test [3] were 92.4% and 117%, respectively. The figures for the z-score in test [4] (setting [16]), in test [4] (setting [17]) and in [4] (setting [18]) were 0.276, -0.431 and -1.23, respectively. In addition, in test [6], the fluorescence slope is -0.432 (inactive). Moreover, the NADPH fluorescence slope in test [7] is -7.8e-05 (inactive). In addition, in test [8], the slope is 0.00398 (inactive).
